The supplement of paper PMC6555819

system: VDR:RXRa (NR concentration 270 nM, RXRa partner concentration 90 nM); experiment: PBM binding z-score (relative to random genomic background probes); higher = stronger binding; sequences stand for … in GC…GCGATTGACAGCGTAGAATGAAGG
Method: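 Protein-binding microarray (Agilent 4x180K custom design, double-stranded 60-nt probes: 5' GC cap, 34-nt variable region, 24-nt constant primer region; full probe sequence given). Purified or IVT nuclear receptor:RXRα heterodimers (3:1 NR:RXRα, mostly 270:90 nM) or homodimers were incubated for 1 h in PBS with 2% milk and no ligand, then detected with Alexa488 antibodies. Fluorescence from o1-orientation probes (~5 replicates averaged) was converted to z-scores against 500 random hg19 background probes. Variable regions are seed direct-repeat (DR0–DR5) sites, all their single-nucleotide variants and half-site ablations.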

Going from GCAGACAGGTGAAACGCAGGTTACTCAGGGTGGC to ATCGAAAGGTCGACGAGGTGAGCATACACCGTTT, the PBM binding z-score rises from -0.128 to 5.07.

Going from TCGATTAGGTTACCAATGGGGCATTCAGCTTTCT to CCTTACGGGTCTCGAGGTTATAGCACGACGAGCG, the PBM binding z-score rises from 0.441 to 0.479.

First: ACTATTAGTTGAGACGAGTGCAACCGATAGGTTG
Second: TCCGCTAGGTCAACGATGGTCAGCTAATCTGCTA
The PBM binding z-score of the first is lower: 0.942 for the first, 1.45 for the second.

Going from CAAACTAGGTCAACGGTCAAAGTCGAGCCAACCA to GCATATAGGTAATACAAGTTGAAAGTCCGATTGT, the PBM binding z-score falls from 2.71 to 0.409.

Going from CTCGAAAGGTCGTGCTCAGGTCAGTATACCAAAC to GCTGCTACGTCAGGTTGGTCAGCTAACGGGTACG, the PBM binding z-score falls from 5.19 to -0.773.

Compared with GCTGCTAGGTCAGCTGATGGTCAGCTAAAGCTCG, TCATATAGGTAAAGGTGATAGTCGAACGATATGA is higher in PBM binding z-score: -0.126 for the first, 0.559 for the second.

Going from GCGACTGGGGCAAAGCAGGTTAACATAAGGTTGG to CTCGAAAGGTCGTACTCAGGTGAGTATACCAAAC, the PBM binding z-score rises from 0.364 to 3.52.

First: ATCGAAAGGTCGTGAGGTTAGTATACAGAAAGGC
Second: GGAACGTGGGCAAGTTGATAGCAGAGTTTGATGG
The PBM binding z-score of the first is higher: 4.66 for the first, -0.629 for the second.

Compared with ATCGAAAGGTCTACGAGGTGAGTATACACCGTTT, AGTCAAAGTTCACTAGCTAACGTAAGATTCAGCT is higher in PBM binding z-score: 1.6 for the first, 3.66 for the second.

Compared with CCTTACGGGTCACGAGGATATAGCACGACGAGCG, CCTACTAGTTGACCATAAGGGCAACCGAAGCTCG is lower in PBM binding z-score: 3.9 for the first, 0.471 for the second.

Going from TCGAGTAGGTTAGTCGGGACATTCAGCCAACATA to CCTTACGGGTCACTGACAAGTTATAGCATTTGGA, the PBM binding z-score rises from 1.19 to 3.07.

Compared with AGAACGAGGGCACGTTGAGTTGATAGCAGAGTAG, CGAACGAGGGCATGATTTGATAGCAAATGCCGAT is lower in PBM binding z-score: 2.32 for the first, 0.55 for the second.

Compared with CATACTGGGCCACGAAAGGTCATTGATTCAGTGA, GGAACGAGGGCAAAGTTGAGAGCATCTGTCGACG is lower in PBM binding z-score: 4.3 for the first, 1.55 for the second.

Going from ACTAGTTGGTCAGCTGACGTCACACACAATTCGG to TCATATAGGTAAACAGGTGAACGTCCGTAAGTTA, the PBM binding z-score rises from 0.0123 to 1.19.

Compared with GGAACGAGGGCAAGTTGAGAGCAGAGTTTGATGG, CGTCAAAGTTTAACTAAGGTAACGTAAAGCACGC is lower in PBM binding z-score: 0.881 for the first, 0.861 for the second.

First: CCTAGTTCGTCAGGAGGTCACACACCGGATATGA
Second: TCGAGTAGGTTAGTCGGGGCATTTAGCCAACATA
The PBM binding z-score of the first is higher: 5.03 for the first, 2.2 for the second.

Going from GCTAGTTGGTAAGTAAAAGGTCACACACCGGTCG to CAAACTATGTCAAGGTCAAAGTCGGTTTGTGCCA, the PBM binding z-score rises from 3.82 to 4.83.

First: CCGACTGGAGCATAAGGTTACCATAAGCCAGCCC
Second: TCATATATGTAAACAGGTGAAAGTCCGTAAGTTA
The PBM binding z-score of the first is lower: 0.0802 for the first, 1.31 for the second.

Compared with ACTAGCAGGACAAGGGTCACTCAAGATTAGTCCG, TCTATTAGTTGAAGGGCAACCGCCGAGTCCGTTT is lower in PBM binding z-score: 3.05 for the first, 0.974 for the second.

First: GGAACGAGGGCATTCGTGTTGATAGCATGGCGAT
Second: GATACAGGCTCAAGGCCAGAGTACGCGTATTGAT
The PBM binding z-score of the first is higher: 1.6 for the first, -0.543 for the second.
